Screens as filed in PubChem.
BH1578 lux ind: induces V. cholerae light production without autoinducers. AID 588436. hit rate 0.16% among 350,000. activation, % at 18.7 µM. V. cholerae BH1578 lux reporter, luminescence, 6 h; in the data active means activation mostly above about 9.7%, no sharp cut-off
RN4220 kill: S. aureus RN4220 growth inhibition. OD600, 16 h. inhibition, % (no concentration beside the values). hit rate 0.33% among 330,000; in the data active means inhibition above about 85%;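 further: plate controls were untreated cells for no effect and reference antibiotic for full effect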
Sa ugtP lethal: kills S. aureus RN4220 lacking UgtP. hit rate 0.54% among 330,000. S. aureus RN4220 ugtP deletion, OD600 growth, 16 h. growth inhibition, % (no concentration beside the values); in the data active means growth inhibition above about 68%;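 further: plate controls were untreated wells for no effect and antibiotic for full effect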
PfHsp40 rescue: restores yeast growth despite PfHsp40 toxicity; S. cerevisiae expressing PfHsp40, growth rescue, ATP luminescence; AID 504582; growth rescue, % at 12.5 µM; hit rate 0.68% among 340,000; in the data active means growth rescue above about 28%, passing the limit was not always enough;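 further: yeast W303a lacking pdr1 and pdr3 grown in galactose medium; growth measured after three days at 30 °C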
Mtb hypoxia inh: reduces hypoxia-regulated biosensor signal in M. tuberculosis; M. tuberculosis hypoxia-regulated fluorescent reporter, fluorescence; fluorescence inhibition, % (concentration not given with the values); hit rate 0.1% among 300,000; in the data active means fluorescence inhibition mostly above about 23%, no sharp cut-off; inactive means mostly below about 17%
CCHF vOTU inh: CCHFV vOTU protease inhibition; Pep-AMC fluorescence; inhibition, % at 11.5 µM; hit rate 0.55% among 370,000; AID 651958; in the data active means inhibition above about 30%; further: 0% = vehicle wells with enzyme and 100% = no enzyme wells
Starred values were filed as active, the others as inactive; i = inactive; ? = inconclusive; / = no result shown. Most compounds without a hit are left out; they make up all but 1.7% or so of the library.

SMILES | BH1578 lux ind | RN4220 kill | Sa ugtP lethal | PfHsp40 rescue | Mtb hypoxia inh | CCHF vOTU inh
CCOc1cc(C=Nn2cnnc2)ccc1OS(=O)(=O)c1ccc(C)cc1 | / | 8.7 | -8.2 | / | -4.3 | /
Cc1cccc(-c2nnc(NC(=O)c3ccc(Cl)cc3)o2)c1 | -2.2 | 99.2* | 95.1* | -0.5 | 1.8 | -4.5
CCc1nc2ccccc2n1CC1CC1(Cl)Cl (stereo not given) | i | 9.2 | 0.2 | 55.9* | -2.9 | -17.1
Cc1cc(CNC(=O)C2(C(F)(F)F)CC(=CCc3ccccc3)CCCO2)nn1C (stereo not given) | / | 8.7 | 4.0 | / | 11.7 | /
O=C(CCOc1ccccc1)Nc1nnc(-c2ccc3c(c2)OCCO3)o1 | i | -0.5 | -2.8 | -1.9 | -1.4 | -0.8
CN(C)c1ccc(C=NOC(=O)Nc2ccccc2Cl)cc1 | / | 9.9 | 0.1 | / | 0.9 | /
COc1cc(C=NO)ccc1Oc1ccc([N+](=O)[O-])cc1[N+](=O)[O-] | / | 4.8 | 11.1 | / | 5.7 | /
Cc1ccc(-n2nnnc2SC(C(=O)c2c[nH]c3ccccc23)c2ccccc2)cc1 (stereo not given) | -0.4 | 65.2 | 90.3* | -2.4 | 1.7 | -11.9
Cc1cc(C)nc(NS(=O)(=O)c2ccc(NC(=S)NC(=O)C3CCCC3)cc2)n1 | -0.4 | -1.1 | 86.0* | 0.4 | 1.4 | 10.7
O=C(C=Cc1ccccc1)NC(=Cc1ccccc1)C(=O)Nc1cccc(C(=O)O)c1 | / | 2.0 | -5.5 | / | 4.7 | /
CCCCOc1ccc(Cc2c(Cl)nc(SC)nc2N2CCOCC2)cc1 | -0.2 | -2.0 | 91.9* | 0.3 | 8.4 | -9.3
CC(C)CC(NC(=O)c1nc[nH]c1C(=O)NC(CC(C)C)C(=O)OC(C)(C)C)C(=O)OCc1ccccc1 (stereo not given) | / | -1.0 | 4.0 | / | 18.9 | /
CC1CCCCN1S(=O)(=O)c1ccc(C(=O)Nc2nnc(-c3ccncc3)o2)cc1 (stereo not given) | -0.6 | 27.6 | 7.7 | 1.1 | 2.2 | -5.5
O=C(NCc1ccncc1)c1cccc(S(=O)(=O)N2CCc3ccccc32)c1 | -2.1 | 4.4 | 1.7 | -0.7 | 27.8* | -2.0
COc1ccc(/C=N/NC(=O)c2nc(-c3ccccc3)n(-c3ccccc3)n2)c(O)c1 | -0.3 | / | / | 71.5* | / | 11.8
CCOC(=O)N1CCN(C2=C(NS(=O)(=O)c3ccc(Br)cc3)C(=O)c3ccccc3C2=O)CC1 | i | / | / | / | / | 12.7
O=c1c2ccccc2[nH]c(=S)n1CC1CCCO1 (stereo not given) | -0.9 | -0.4 | -0.6 | 0.9 | / | 5.3
CC(C)c1ccc(-n2c(O)c(/C=N/NC(=O)c3ccccc3O)c(=O)[nH]c2=S)cc1 | i | 88.5 | 10.1* | -1.3 | 14.8 | 9.4
O=C(NN=Cc1ccco1)c1ccc(N2CCCC2=O)cc1 | / | 4.2 | -0.6 | / | 6.3 | /
Cc1cc(NC(=O)c2c(F)cccc2Cl)n(-c2nc3ccccc3[nH]2)n1 | -0.4 | 7.4 | -23.9 | 112.9* | 3.8 | -0.2
COC1CCC(OC2CC(C3(C)CCC4(CC(O)C(C)C(C(C)/C=C(\C)C(=O)C(C)CC(C)C(=O)O)O4)O3)OC3(OC(C4OC(O)(CO)C(C)CC4C)CC3C)C2C)OC1C (stereo not given) | -5.6 | / | / | 219.6* | / | 9.6
c1ccc(-c2nc(NCc3cccnc3)c3oc4ccccc4c3n2)cc1 | 12.4 | -2.1 | 7.2 | 48.0* | 1.7 | -2.8
CCOc1ccc(C=NNC(=O)c2csc(C)c2C)c(OCC)c1 | / | 4.9 | 3.7 | / | 6.4 | /
CN1CCN(c2ccccc2NC(=O)c2ccc([N+](=O)[O-])o2)CC1 | -0.5 | 8.7 | 27.7 | 0.6 | -6.1 | /
CCc1nn(C(C)C(=O)N2CCN(c3ccc(OC)cc3)CC2)c(=O)c2cc3occc3n12 (stereo not given) | -0.3 | 2.6 | 11.2 | 112.0* | 2.9 | -2.9
SMILES | BH1578 lux ind | RN4220 kill | Sa ugtP lethal | PfHsp40 rescue | Mtb hypoxia inh | CCHF vOTU inh
CC1COc2c(N3CCN(C)CC3)c(F)cc3c(=O)c(C(=O)O)cn1c23 (stereo not given) | i | 100.1* | 98.7* | 1.5 | / | -70.7
Cc1[nH]n(C(N)=S)c(=O)c1N=Nc1ccc2ccccc2c1 | -0.3 | 1.1 | -7.3 | 54.9* | 17.6 | 11.3
N#C/C(=C(/O)c1ccc([N+](=O)[O-])o1)c1nc2ccccc2[nH]1 | 34.6* | 19.5 | 22.3 | 0.3 | 8.4 | -3.3
O=C1C=C(NC(=O)Nc2ccc(Cl)c(Cl)c2)CCC1 | -0.4 | 100.2* | 100.0* | 0.1 | 6.4 | 9.4
CC(C)NC(=O)N(C)CC1Oc2c(NS(=O)(=O)c3ccc(F)cc3)cccc2C(=O)N(C(C)CO)CC1C (stereo not given) | / | 5.3 | 2.8 | / | 17.1 | /
CCOC(=O)CC1c2ccc(C(F)(F)F)cc2S(=O)(=O)N1C1CCCC1 (stereo not given) | / | 6.0 | -8.7 | / | 7.2 | /
N#Cc1c(-c2ccc(Cl)cc2)c(C#N)c(=O)n(N)c1N | -0.3 | 7.0 | 5.4 | -3.0 | 8.3 | 18.4
CCN1C(=O)C(=Cc2ccc(C)s2)C(=O)N(CC)C1=S | -0.6 | 3.8 | 1.6 | 0.5 | / | -5.8
Clc1cccc(Cl)c1CON=Cc1c(-c2ccccc2)nc2n1CCS2 | / | -1.6 | -13.4 | / | -2.7 | /
C=C(C)C1Cc2c(C)nn(-c3nc(C)cc(C)n3)c2C1 (stereo not given) | -6.2 | -19.0 | -2.8 | 113.2* | 8.6 | -3.8
COc1c(N2CCN(C(=S)NCc3ccccc3)C(C)C2)c(F)cc2c(=O)c(C(=O)O)cn(C3CC3)c12 (stereo not given) | i | 100.3* | 100.5* | ? | / | -11.5
CC1CN(C(C)CO)C(=O)c2cccc(NS(=O)(=O)c3cccs3)c2OC1CN(C)C(=O)NC1CCCCC1 (stereo not given) | / | 4.9 | 1.7 | / | 13.0 | /
C#CCOCCOCCOCCNc1nc(N2CCN(C(=O)[C@H](CCCCN)n3cc([C@@H](N)C(C)CC)nn3)CC2)nc(N2CCN(C(=O)[C@H](Cc3cc4ccccc4[nH]3)n3cc([C@@H](N)CC(C)C)nn3)CC2)n1 (stereo not given in full) | i | / | / | 38.6* | / | /
O=C(O)c1ccc(/C=C/c2nc3ccccc3c(=O)n2-c2ccc(Br)cc2)cc1 | i | 9.4 | 9.2 | ? | -0.7 | 4.3
Cc1nc(Nc2ccc(Cl)c(Cl)c2)sc1C(=O)Nc1ccccc1 | -2.3 | 93.3* | 98.9* | 103.4* | 8.1 | 10.9
CC(=O)Nc1ccc(C(=O)NN=Cc2ccccc2OC(=O)c2ccc(Cl)cc2)cc1 | / | 3.6 | -5.3 | / | 15.3 | /
COCCNc1nc(C)cc(-c2cc(C(=O)Nc3ccccc3)on2)n1 | -0.4 | / | / | 0.0 | / | /
Oc1c(CN2CCOCC2)cc(COCc2ccccc2)c2cccnc12 | -0.5 | 6.3 | 2.7 | 65.5* | 8.7 | -3.7
CCN(CC)C(=O)CSc1nnc(-c2ccco2)o1 | / | 2.0 | 6.5 | 0.2 | -3.7 | -3.8
O=C1OCCN1N=Cc1ccc([N+](=O)[O-])o1 | / | 100.4* | 100.2* | / | -20.7 | /
Cc1ccc(N(CC(=O)NN=Cc2ccc(OCC(N)=O)cc2)S(C)(=O)=O)cc1Cl | / | 2.9 | -3.6 | / | -3.9 | /
Nc1cc2nsnc2cc1Br | -0.4 | / | / | 1.8 | / | 97.3*
COc1ccc(-c2oc(NC(=O)CSc3nncn3C)c(C#N)c2-c2ccc(OC)cc2)cc1 | -0.2 | 0.1 | 12.4 | 43.9* | / | 2.2
COc1ccc(/C=C2\SC(=O)NC2=S)cc1OC | -0.6 | 71.1 | 64.9 | 143.2* | 15.7 | -1.2
Cn1cccc1C=NNC(N)=S | / | 3.4 | 4.1 | / | 20.2 | /
N#Cc1c(-c2ccc(Cl)cc2)n(O)c2ccccc12 | i | / | / | 284.2* | / | /
CS(=O)(=O)N1CCN(c2ccccc2NC(=O)c2ccc([N+](=O)[O-])o2)CC1 | i | 99.8* | 87.6 | -0.5 | 8.8 | 7.3
Cc1ccc(COc2ccc(C=NO)cc2)cc1 | / | 4.1 | 14.0 | / | 7.2 | /
